Bioassay records (PubChem BioAssay)
Shown are actives, neighbours in structure and some others; about 9.3% of the full set was active somewhere.
HCMV inh: human cytomegalovirus inhibition; HFF cells, HCMV-luciferase reporter, 72 h; hits give low values; activity change, negative = inhibition, % at 57.5 µM; 410,000 tested, 4.5% active; in the data active = activity change below about -60%; inconclusive = no clear call, values can overlap the other calls; inactive = above about -39%
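Two compound doses tested in HFFs infected with HCMV-luciferase, MOI 1 PFU/cell, 72 h at 37C. Lysate luminescence read with OneGlo; data normalized against buffer-only and 10uM Salinomycin inhibitor controls.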
Sm TGR block: blocks Schistosoma mansoni thioredoxin glutathione reductase; Q962Y6; Potency, µM (series often up to 114 µM), most hits filed as inhibitors; purified TGR, DTNB reduction, TNB absorbance 405 nm; 360,000 tested, 3% active; note: nearly all actives have a fitted effect of over 60% in size
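First, TGR (20 nM dispensed) and NADPH were mixed with compound. Second, a 15 min room-temperature incubation followed. Third, further NADPH and then DTNB were added to start the reaction. Finally, TNB absorbance was monitored kinetically.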
Vaccinia mCherry: vaccinia inhibition (mCherry reporter). Potency, µM (titrated, usually from 36.5 µM), most hits filed as inhibitors. 310,000 tested, 0.63% active. Vaccinia virus mCherry reporter infection, fluorescence; calls by dose curve; tested in A549 cells; note: nearly all actives have a fitted effect of over 35% in size
HCV inhibitor: HCV inhibition | Huh7.5.1 HCVcc-Cre infection, luciferase reporter, 44 h | AID 651820 | 340,000 tested, 3.4% active | Potency, µM (top dose mostly 41.8 µM), usual class: inhibitors
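HCVcc-Cre virus at an moi near 0.5 was added right after compound to cells cultured 4 h from seeding (1,000 cells/well). Luciferase activity was determined 44 h later, 15 min after substrate addition at RT.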
VACV Venus inh: vaccinia inhibition (Venus reporter). Vaccinia virus Venus reporter expression, fluorescence. Potency, µM (titrated, usually from 36.5 µM), usual class: inhibitors. 330,000 tested, 0.46% active; calls by dose curve; tested in A549 cells; note: nearly all actives have a fitted effect of over 30% in size
FMDV antiviral: blocks foot and mouth disease virus. FMDV antiviral cell-based qHTS. Potency, µM (highest dose often 57.9 µM), hits mostly inhibitors. 410,000 tested, 1.2% active; calls by dose curve; tested in HEK293T cells; note: read-out not given here; nearly all actives have a fitted effect of over 45% in size
Of the large screens only hits and unclear results are named; the others gave an inactive call; ! = not confirmed by another sample. Unless noted, calls come from the whole dose curve; as a rule, active = well fitted curve in the direction sought with a large enough effect; inconclusive = small, poorly fitted or top-dose-only effect, or another doubt; inactive = no such curve, though single readings can be large; an effect the other way counts as inactive or inconclusive.

O=C(NCC(c1ccc(F)cc1)N1CCOCC1)c1ccc(OCc2ccccc2)cc1 (centres undefined)	none (no result: Sm TGR block)
O=C(Nc1ccccc1)N1CCN(c2nc3ccccc3s2)CC1	HCMV inh inconclusive, HCV inhibitor inconclusive, FMDV antiviral inconclusive (no result: Vaccinia mCherry, VACV Venus inh)
COc1ccc(S(=O)(=O)N2CCC(O)(c3ccc(Cl)cc3)CC2)cc1OC	HCMV inh -73, FMDV antiviral inconclusive
N#C/C(=C\c1ccc([N+](=O)[O-])o1)C(=O)Nc1ccc(F)cc1	HCMV inh -78, FMDV antiviral inconclusive (no result: Sm TGR block)
O=c1[nH]c2ccccc2n2cnnc12	none
Cc1cc(C2=NNC(=NC3CCCCC3)SC2)c(C)n1-c1c(C)n(C)n(-c2ccccc2)c1=O	none
O=C(CSc1nccn1Cc1ccc(F)cc1)NC1CCCCC1	none (no result: Sm TGR block, HCV inhibitor)
CCOC(=O)CSc1nc2c(sc3ccc([N+](=O)[O-])cc32)c(=O)n1Cc1ccco1	Sm TGR block inconclusive, HCV inhibitor 6.3µM
COc1ccccc1OCC(=O)Nc1cc(S(=O)(=O)N2CCOCC2)ccc1N1CCCCC1	Vaccinia mCherry inconclusive, HCV inhibitor 12.6µM (no result: Sm TGR block)
CN(C)CC/C=C1\c2ccc(F)cc2Sc2cc(F)c(Cl)cc21	HCMV inh -108, HCV inhibitor 13µM, FMDV antiviral inconclusive (no result: Sm TGR block, Vaccinia mCherry, VACV Venus inh)
COC(=O)C1=NNC2(c3ccc(Cl)cc3)C(=O)N(c3ccc(Cl)cc3)C(=O)C12 (centres undefined)	none
CC1=CC2(O)OCCN(CCO)C2=CC1=O (centres undefined)	HCMV inh inconclusive, Sm TGR block 20µM
Cc1cc(OCc2cc(C(=O)N(Cc3nccn3C)C(C)C)no2)cc(C)c1Cl	Vaccinia mCherry inconclusive, HCV inhibitor 11µM
CC(C)(C)c1ccc(-c2nc(SCCCOc3ccccc3)n3[nH]c(=O)cc3n2)cc1	HCMV inh inconclusive (no result: HCV inhibitor)
O=C(CC(NS(=O)(=O)c1ccc(Cl)cc1)c1ccco1)NCc1cccnc1 (centres undefined)	none (no result: Vaccinia mCherry)
CCCn1nnnc1SCC(=O)Nc1ccc(F)cc1	none
Cn1cc(C(=O)Cc2ccccc2)c2ccccc21	HCMV inh -67, HCV inhibitor inconclusive
O=C(CSc1nnnn1-c1ccc(F)cc1)Nc1nc2ccccc2s1	none (no result: Vaccinia mCherry, VACV Venus inh)
Cc1nc2sc(C(c3ccco3)N3CCN(C(c4ccccc4)c4ccccc4)CC3)c(O)n2n1 (centres undefined)	Sm TGR block inconclusive, HCV inhibitor inconclusive, VACV Venus inh inconclusive
COc1ccc(N2C(=O)CC(C3CCCO3)C2=O)cc1 (centres undefined)	none
Cc1cc(N2CCCCC2)nc(N2CCCCC2)n1	HCMV inh -61
Cn1ccnc1SCC(=O)Nc1ccc(SC(F)F)cc1	none (no result: Sm TGR block, Vaccinia mCherry, VACV Venus inh)
COc1ccc(COC(=O)C2=C(C)NC(=O)NC2c2ccc(O)c(OC)c2)cc1 (centres undefined)	HCMV inh -68.1 (no result: FMDV antiviral)
CNC(=O)Nc1ccc(C(=O)N/N=C\C23CC[C@@H](O)CC2(O)CC[C@@H]2[C@@H]3CCC3(C)C(C4=CC(=O)OC4)CCC23O)cc1 (some centres undefined)	Vaccinia mCherry 12.6µM, VACV Venus inh inconclusive
COc1ccc(-c2cc(C(F)(F)F)nc(SCC(=O)NCCCN3CCOCC3)n2)cc1	none (no result: Sm TGR block, Vaccinia mCherry, VACV Venus inh)
Cc1cccc(C)c1NC(=O)CNC(=O)CNC(=O)Cc1cccc2ccccc12	Sm TGR block 6.3µM (no result: Vaccinia mCherry, VACV Venus inh)
COc1ccc(-c2csc(N(CC3CCCO3)C(=O)c3cccs3)n2)cc1 (centres undefined)	HCV inhibitor inconclusive, FMDV antiviral inconclusive (no result: Vaccinia mCherry, VACV Venus inh)
CC(=O)Nc1ccc(-n2cc(-c3ccccc3)[nH]c2=S)cc1	none
O=C1CSc2cc(Cl)ccc2N1	none (no result: Sm TGR block)
O=C(N/N=C/c1cccnc1)C12CC3CC(CC(C3)C1)C2	none
CN(C(=O)c1cccc(NC(=O)Cc2ccc(NC(=O)C3CCN(S(=O)(=O)c4cccc([N+](=O)[O-])c4)CC3)cc2)c1)C1CCC1	Vaccinia mCherry inconclusive, HCV inhibitor inconclusive (no result: Sm TGR block)
CN(Cc1ccccc1)C(=O)c1ccc(NC(=O)Cc2ccc(NC(=O)C3CCN(S(=O)(=O)c4cccc([N+](=O)[O-])c4)CC3)cc2)cc1	Vaccinia mCherry inconclusive, HCV inhibitor 13µM, FMDV antiviral inconclusive (no result: Sm TGR block)
CCOC(=O)C(C)On1c(SC(C)C(=O)OCC)nc2ccccc2c1=O (centres undefined)	none (no result: Vaccinia mCherry, VACV Venus inh)
Cc1cccc(Cc2c(C)nc3c(-c4ccccc4)c(C)[nH]n3c2=O)c1	HCMV inh -79, Vaccinia mCherry inconclusive, VACV Venus inh inconclusive (no result: HCV inhibitor)
CCOC(=O)NC(=O)CSc1ccc2ccccc2n1	none
COc1ccc(Cl)cc1NC(=O)NCc1cccnc1	HCV inhibitor inconclusive
CC1=C(C(=O)OCc2ccccc2)C(c2cccc(Br)c2)NC(=O)N1 (centres undefined)	FMDV antiviral inconclusive (no result: Vaccinia mCherry, VACV Venus inh)
COc1ccc(CN(C)CC(O)COC(c2ccccc2)c2ccccc2)c(OC)c1OC (centres undefined)	Vaccinia mCherry inconclusive, HCV inhibitor 16µM, FMDV antiviral inconclusive
O=C(OCCN1C(=O)c2cccc3c(N4CCOCC4)ccc(c23)C1=O)c1cccc(Cl)c1	HCV inhibitor 11.2µM, FMDV antiviral inconclusive (no result: HCMV inh)
CC(C)N(C(=O)N1CCN(c2ccnc3cc(Cl)ccc23)CC1)C(C)C	HCMV inh -90, HCV inhibitor inconclusive, FMDV antiviral inconclusive
CC(C)(CNC(=O)c1ccc(-c2ccccc2Cl)o1)N1CCOCC1	none
CC(=O)c1ccc(S(=O)(=O)N2CCN(C(=O)c3ccccc3Cc3ccccc3)CC2)cc1	none
COc1c(O)cc2c(=O)oc3c(OC)c(O)cc4c(=O)oc1c2c34	none (no result: HCMV inh, Sm TGR block, Vaccinia mCherry, HCV inhibitor, VACV Venus inh)
Cc1cc2cc(CNC(=O)Nc3ccc(Cl)c(Cl)c3)ccc2n1C	none
Cc1ccc(-n2c(-c3ccco3)nc3c(cnn3-c3ccccc3C)c2=O)cc1	HCMV inh -61!, FMDV antiviral inconclusive
O=C(CCc1nc2sc3c(c2c(=O)[nH]1)CCCC3)NCCc1ccc(F)cc1	none
CCC1CCc2nc3sc(C(=O)Nc4ccc(F)c(F)c4)c(N)c3cc2C1 (centres undefined)	none (no result: HCV inhibitor)
O=C(CC(C(=O)O)P(=O)(c1ccccc1)c1ccccc1)c1ccc(Br)cc1 (centres undefined)	Sm TGR block 28µM
CC(=O)c1ccc(S(=O)(=O)N2CCN(C(=O)c3ccc(COc4ccccc4)o3)CC2)cc1	HCMV inh -61, HCV inhibitor inconclusive, VACV Venus inh inconclusive, FMDV antiviral inconclusive
N#C/C(=C/c1ccc(-c2ccc(Br)cc2)o1)C(=O)NC1CCCCC1	HCMV inh inconclusive, Vaccinia mCherry inconclusive, HCV inhibitor 14µM, VACV Venus inh inconclusive
CCOc1ccc(NC(=O)CN(C)C(=O)CCc2ccccc2Cl)cc1OCC	HCMV inh -80, Sm TGR block inconclusive, VACV Venus inh inconclusive, FMDV antiviral inconclusive
C#CCOCCOCCOCCNc1nc(N2CCN(C(=O)[C@H](CCCCN)n3cc([C@@H](N)C(C)CC)nn3)CC2)nc(N2CCN(C(=O)[C@H](CCCCN)n3cc([C@@H](N)CC(C)C)nn3)CC2)n1 (some centres undefined)	HCMV inh inconclusive, Sm TGR block 39.8µM
CCCCn1c(=O)[nH]c(=O)c2c1nc(-c1ccccc1F)n2Cc1ccccc1OC	HCV inhibitor 10µM, FMDV antiviral inconclusive
Cc1cc(Sc2nnc(/N=C/N(C)C)s2)c2ccccc2n1	HCMV inh -106, Sm TGR block 3.5µM, HCV inhibitor inconclusive, FMDV antiviral 14µM (no result: Vaccinia mCherry, VACV Venus inh)
COc1ccc2c(c1)C(C)=CC(C)(C)N2S(=O)(=O)c1ccc(NC(C)=O)cc1	HCMV inh -90, VACV Venus inh inconclusive
N#Cc1nc(COc2ccccc2Cl)oc1NCc1ccco1	Sm TGR block 22µM
